Experimental findings from PubChem BioAssay (EPA / NIEHS) are described below.

Values joined by “and” are separate entries in the source; they are usually repeats but may differ in a detail not shown here. Identical values can stand only once. A structure can be active in one record and inactive in another. Active and inactive are the calls of the source. Rule for the calls: active = hit-call score of the fitted dose curve at least 0.9, where 1 is the maximum; inactive = score below 0.9.

Read-out in the assay: Tissue plasminogen activator (tPA), PLAT (gene 5327)
As to the kind of experiment: BSK_BE3C_tPA: BioMAP Diversity Plus: BE3C Assay for Tissue plasminogen activator (tPA) Biomarker Activity (AID 2283041).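 For outcome: tPA level quantified by ELISA one day after compound addition.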 Conditions: primary human bronchial epithelial cells; actives raise or lower the signal. In short, it runs like this: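 ELISA read-out of tPA on human primary bronchial epithelial cells, 24 h post-dosing; bidirectional fit vs DMSO negative control/baseline.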
For `C=C(C)C(=O)OCC(F)(F)C(F)(F)C(F)(F)C(F)(F)C(F)(F)C(F)(F)C(F)(F)F`, the outcome was inactive.
With `Nc1ccc([N+](=O)[O-])cc1O`, the outcome was inactive.
The same measure, in the same setting: in the case of `FC(F)(F)C(F)(F)C(F)(F)C(F)(F)C(F)(F)C(F)(F)CCS` it was “inactive”; in that of `O=S(=O)(OCC(F)F)C(F)(F)F`, “inactive”.
Take `Cc1ccc(S(=O)(=O)OCC(F)(F)C(F)(F)C(F)(F)C(F)(F)C(F)(F)C(F)F)cc1`: the result was inactive.
As to `N=C(N)C(F)(F)C(F)(F)C(F)(F)C(F)(F)C(F)(F)C(F)(F)C(F)(F)F`, the outcome was inactive.
Consider `CCCCOCCOCCOC(=O)CCCCC(=O)OCCOCCOCCCC`, for which the outcome was inactive.
On to `OCCCC(F)(F)C(F)(F)C(F)(F)C(F)(F)C(F)(F)C(F)(F)C(F)(F)F`, for which the AC50 is 35.7 µM (active) and 30 µM (active).
With `FC(F)(F)C(F)(F)C(F)(F)C(F)(F)CCI`, the result was inactive.
On the same count and under the same terms, in the case of `FC(F)(F)C(F)(F)C(F)(F)C(F)(F)C(F)(F)C(F)(F)C(F)(F)C(F)(F)F` it was “inactive”; in that of `FC(F)(Br)C(F)(F)C(F)(F)C(F)(F)C(F)(F)C(F)(F)Br`, “inactive”.
`FC1CC(F)(F)C(F)(F)C1(F)F` (centres undefined): the outcome was inactive.
With `FC(F)(I)C(F)(F)C(F)(F)C(F)(F)I`, the concentration at half-maximal activity (AC50) is 46.5 µM (active) and 43.2 µM (active); the result was inactive.
As for `OCC(F)(F)C(F)(F)C(F)(F)C(F)F`, the outcome was inactive.
Consider `C=CC(=O)OCC(F)(F)C(F)(F)C(F)(F)C(F)(F)COC(=O)C=C`, for which the concentration at half-maximal activity (AC50) was 8.82 µM (active) and the result was inactive.
As to `C=C(C)C(=O)OCC(F)(F)C(F)(F)C(F)(F)F`, the outcome was inactive.
On the same count and under the same terms, next, `CCCCCCOC(=O)c1ccccc1O`: “inactive”; `FC(F)(F)C(F)(F)CNCC(F)(F)C(F)(F)F`: “inactive”; `O=C(O)C(F)(F)C(F)(F)C(F)(F)C(F)(F)C(F)(F)C(F)(F)C(F)(F)C(F)(F)C(F)(F)C(F)F`: “inactive”.
The same measure, in the same setting: next, `C=CC(F)(F)C(F)(F)C(F)(F)C(F)(F)C(F)(F)C(F)(F)C(F)(F)C(F)(F)C=C`: “inactive”.
Turning to `O=C(Cl)C(F)(F)C(F)(F)C(F)(F)C(F)(F)C(F)(F)C(F)(F)C(F)(F)C(F)(F)F`, the AC50 was 27.5 µM (active) and 22.8 µM (active); the outcome was inactive.
As to `O=C(O)C(F)(F)C(F)(F)C(F)(F)C(F)(F)C(F)(F)C(F)(F)C(F)(F)C(F)(F)Cl`, the AC50 was 30 µM (active) and 20.4 µM (active).
Take `O=P(O)(O)OCCC(F)(F)C(F)(F)C(F)(F)C(F)(F)C(F)(F)C(F)(F)F`: the AC50 is 3.64 µM (active) and the result was inactive.
As for `C#C[C@]1(O)CC[C@H]2[C@@H]3CCc4cc(OC)ccc4[C@H]3CC[C@@]21C`, the result was inactive.
As for `CCCCC(CC)COP(=O)(O)OCC(CC)CCCC` (centres undefined), the half-maximal activity concentration (AC50) is 25.9 µM (active) and 14.4 µM (active).
`O=C(O)C(F)(F)C(F)(F)C(F)(F)C(F)(F)C(F)(F)C(F)(F)C(F)(F)C(F)(F)C(F)(F)C(F)(F)C(F)(F)C(F)(F)F`: the result was inactive.
With `C=C(C)C(=O)OCCC(F)(F)C(F)(F)C(F)(F)C(F)(F)C(F)(C(F)(F)F)C(F)(F)F`, the outcome was inactive.
On to `O=C(O)C(F)(F)C(F)(F)C(F)(F)C(F)(F)C(F)(F)C(F)(F)C(F)(F)C(F)(F)C(F)(F)C(F)(F)C(F)(F)C(F)(F)C(F)(F)F`, for which the result was inactive.
For the molecule `O=C(O)C(F)(OC(F)(F)C(F)(OC(F)(F)C(F)(F)C(F)(F)F)C(F)(F)F)C(F)(F)F` (centres undefined), the outcome was inactive.
For the molecule `CC(C)(C)C(=O)CC(=O)C(F)(F)C(F)(F)C(F)(F)F`, the result was inactive.
With `CCCCCCCCC(F)(F)C(F)(F)C(F)(F)C(F)(F)C(F)(F)C(F)(F)F`, the result was inactive.
As for `CCCCCCCCCCCCCCCC[N+](C)(C)Cc1ccccc1`, the concentration at half-maximal activity (AC50) was 7.03 µM (active).
As for `C=CC/C=C/C/C=C/C/C=C/C`, the outcome was inactive.
`O=C(O)C(F)(OC(F)(F)C(F)(OC(F)(F)C(F)(OC(F)(F)C(F)(F)C(F)(F)F)C(F)(F)F)C(F)(F)F)C(F)(F)F` (centres undefined): the result was inactive.
For `CS(C)(=O)=O`, the result was inactive.
